Experimental data reported in the supplement of paper PMC3334620.
In all, about 33,000 sequences were measured (“E-score (-0.5 to 0.5)”: median about -0.0059, highest 2% from about 0.26 on). Shown is part of a subset that was picked to be rich in the highest values.

Each sequence was assayed against T1, Cin5 (UniProt P40917) (assay: PBM E-score (8-mer binding enrichment) (E-score (-0.5 to 0.5)); higher = stronger / more preferred TF binding). Settings: protein concentration: 100 nM; construct: GST-full length.
T1 sequence: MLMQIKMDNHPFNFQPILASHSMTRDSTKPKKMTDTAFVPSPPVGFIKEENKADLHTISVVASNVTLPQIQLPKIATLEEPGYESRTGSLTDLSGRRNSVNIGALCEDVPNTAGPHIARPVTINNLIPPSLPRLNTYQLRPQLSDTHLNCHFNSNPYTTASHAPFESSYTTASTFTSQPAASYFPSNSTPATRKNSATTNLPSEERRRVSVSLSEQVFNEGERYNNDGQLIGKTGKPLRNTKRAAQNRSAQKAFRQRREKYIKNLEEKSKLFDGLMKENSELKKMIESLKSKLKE
Procedure: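 Universal 'all 10-mer' protein binding microarrays (Agilent AMADID 015681) probed with GST-tagged S. cerevisiae TFs (full-length or DBD) made by in vitro transcription/translation (PURExpress), about 100-200 nM. Bound TF was detected with fluorescent anti-GST. Each ungapped 8-mer (which stands for itself and its reverse complement) is scored by the PBM enrichment score (E-score), a modified Wilcoxon-Mann-Whitney statistic from -0.5 to +0.5, computed with the Universal PBM Analysis Suite. Scale: above 0.35 generally sequence-specific binding.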
For CTTTGTTC, the “PBM E-score” value was 0.0999.
For AGCGTCAG, the “PBM E-score” value was -0.124.
With TACGTAAA the “PBM E-score” value was 0.302.
In the case of AATGCATG, the “PBM E-score” value is reported as 0.183.
In the case of AATCATTG, the “PBM E-score” value is reported as 0.207.
With AATGCAAG the “PBM E-score” value was 0.00342.
For ATTACAGA, the “PBM E-score” value was 0.0804.
In the case of GCAACTCA, the “PBM E-score” value is reported as 0.00079.
For ATCCGGAA, the “PBM E-score” value was 0.227.
In the case of CAATACCA, the “PBM E-score” value is reported as 0.0989.
In the case of AGGAGAGC, the “PBM E-score” value is reported as -0.394.
For CTGCTTTA, the “PBM E-score” value was 0.278.
In the case of AAATCCAT, the “PBM E-score” value is reported as 0.312.
With TATAAATA the “PBM E-score” value was 0.283.
With CGGGTGTC the “PBM E-score” value was -0.00474.
With ATACATAA the “PBM E-score” value was 0.286.
For CTCTGATC, the “PBM E-score” value was -0.162.
In the case of CATGCTGA, the “PBM E-score” value is reported as 0.181.
GCATCATA was tested, and the “PBM E-score” value was 0.0947.
With CTATTTTC the “PBM E-score” value was 0.0963.
For CCGCTTAG, the “PBM E-score” value was -0.0568.
With CTTGCACC the “PBM E-score” value was 0.0355.
ATGATAAT was tested, and the “PBM E-score” value was 0.272.
In the case of AAATCCAA, the “PBM E-score” value is reported as 0.117.
For ATTAATTA, the “PBM E-score” value was 0.259.
In the case of CATACATA, the “PBM E-score” value is reported as 0.213.
In the case of ACGTAAGA, the “PBM E-score” value is reported as 0.347.
With ATCTAATC the “PBM E-score” value was 0.306.
In the case of CATGATAG, the “PBM E-score” value is reported as 0.0148.
In the case of GTAAGCAC, the “PBM E-score” value is reported as 0.319.
In the case of GATTCTTA, the “PBM E-score” value is reported as 0.213.
In the case of ATGTCAGA, the “PBM E-score” value is reported as 0.114.
For CTTATGCA, the “PBM E-score” value was 0.106.
With GATATTAA the “PBM E-score” value was 0.282.
With TAATAATA the “PBM E-score” value was 0.274.
For AATATAGT, the “PBM E-score” value was 0.315.
ATCGTAAG was tested, and the “PBM E-score” value was 0.159.
In the case of AATCTCCG, the “PBM E-score” value is reported as 0.0667.
In the case of ACAACCTA, the “PBM E-score” value is reported as 0.0123.
In the case of AGTATAAC, the “PBM E-score” value is reported as -0.129.
For ATTACGCA, the “PBM E-score” value was 0.25.
For CGACATAG, the “PBM E-score” value was 0.00383.
For ATTGGGTA, the “PBM E-score” value was 0.0825.
For CCGCTTAA, the “PBM E-score” value was 0.103.
In the case of GAGTATTA, the “PBM E-score” value is reported as 0.178.
ACAAGCAA was tested, and the “PBM E-score” value was 0.122.
For ATCCCGCA, the “PBM E-score” value was 0.135.
With TTCCTAAA the “PBM E-score” value was -0.157.
In the case of CTATGATA, the “PBM E-score” value is reported as 0.116.
CAACCGTC was tested, and the “PBM E-score” value was -0.179.
ATCGCTTA was tested, and the “PBM E-score” value was 0.0758.
In the case of ACGTAAAG, the “PBM E-score” value is reported as 0.191.
With AATATTAT the “PBM E-score” value was 0.343.
With TACAATCA the “PBM E-score” value was 0.152.
CTGGGTTA was tested, and the “PBM E-score” value was -0.0908.
GGACACCC was tested, and the “PBM E-score” value was -0.226.
With GGTATTAA the “PBM E-score” value was 0.064.
In the case of CTGATGTA, the “PBM E-score” value is reported as 0.266.
For ATTCTTGG, the “PBM E-score” value was 0.153.
In the case of CATTGCAA, the “PBM E-score” value is reported as -0.0643.
For CCCCACCC, the “PBM E-score” value was 0.153.
For ATGTACAT, the “PBM E-score” value was 0.205.
With GCGTATTA the “PBM E-score” value was 0.0794.
For ATTATTTA, the “PBM E-score” value was 0.319.
With CAAGCAAG the “PBM E-score” value was -0.103.
In the case of TAAAAACA, the “PBM E-score” value is reported as 0.174.
With ACGGAGAG the “PBM E-score” value was 0.00731.
For CCCAATAC, the “PBM E-score” value was -0.00655.
For GATTATTA, the “PBM E-score” value was 0.316.
For ACCAGATC, the “PBM E-score” value was -0.0659.
ATTATGAA was tested, and the “PBM E-score” value was 0.258.
AAGCACTC was tested, and the “PBM E-score” value was -0.0467.
For ATTTATTA, the “PBM E-score” value was 0.306.
With TTAAGCAA the “PBM E-score” value was 0.0545.
For ATAGTCAC, the “PBM E-score” value was 0.129.
CTATACAA was tested, and the “PBM E-score” value was 0.00862.
With AATAATAC the “PBM E-score” value was 0.181.
GGATTACA was tested, and the “PBM E-score” value was 0.19.
With TCGAGTCA the “PBM E-score” value was -0.0465.
With TCCCTTAA the “PBM E-score” value was -0.186.
For CTCGCTGA, the “PBM E-score” value was -0.0383.
TTATAAAA was tested, and the “PBM E-score” value was 0.289.
In the case of GGGAATGA, the “PBM E-score” value is reported as 0.277.
In the case of AAAGTGAT, the “PBM E-score” value is reported as -0.00439.
CATAGCCC was tested, and the “PBM E-score” value was -0.222.
In the case of ATACTCAG, the “PBM E-score” value is reported as 0.258.
CTTATTTC was tested, and the “PBM E-score” value was 0.238.
ACGCATAA was tested, and the “PBM E-score” value was 0.0967.
ATGGAATC was tested, and the “PBM E-score” value was 0.242.
In the case of TATGTAAA, the “PBM E-score” value is reported as 0.286.
For GTAGATAC, the “PBM E-score” value was 0.0747.
With CTACACAG the “PBM E-score” value was -0.0209.
With AGAAGATA the “PBM E-score” value was 0.188.
CAATGATA was tested, and the “PBM E-score” value was 0.182.
With GTTATATA the “PBM E-score” value was 0.271.
AGCTGTAG was tested, and the “PBM E-score” value was 0.139.
With AGTAATAT the “PBM E-score” value was 0.306.
With ACTTATCA the “PBM E-score” value was 0.0834.
In the case of AAAAATTG, the “PBM E-score” value is reported as -0.0306.
For ATCACTGC, the “PBM E-score” value was 0.0947.
AAGTAGAG was tested, and the “PBM E-score” value was -0.126.
With GCTGGGCA the “PBM E-score” value was -0.142.
GAGTATAA was tested, and the “PBM E-score” value was 0.181.
In the case of ATGCTTAC, the “PBM E-score” value is reported as 0.265.
With CCGGGTCG the “PBM E-score” value was -0.131.
With AGTTCGGC the “PBM E-score” value was -0.0604.
For AATTTAGG, the “PBM E-score” value was 0.168.
With ATTACAAG the “PBM E-score” value was 0.131.
With CTATATAA the “PBM E-score” value was 0.0999.
With CGTATTTA the “PBM E-score” value was 0.308.
With GATTATGC the “PBM E-score” value was 0.172.
CCTTGTTA was tested, and the “PBM E-score” value was -0.0571.
For ATATGCGG, the “PBM E-score” value was 0.148.
With CTATTACA the “PBM E-score” value was 0.181.
For AAGATGGA, the “PBM E-score” value was 0.109.
